A short description of experiment [1]: compound effects on lung adenocarcinoma cell viability – A549, calcein-AM fluorescence, 48 h, basal, profiling panel (AID 1162). Further: test concentration not given here. As to conditions: higher = more signal.
Experiment [2] in a line: compound effects on differentiated 3T3-L1 adipocyte viability – cell-based, 3T3-L1 adipocytes, calcein-AM fluorescence, 48 h, basal, profiling panel (AID 1163). Further: test concentration not given here. As to conditions: 3T3-L1 adipocytes viability, higher = more signal.
The nature of experiment [3]: compound effects on hepatocellular carcinoma cell viability – HepG2, calcein-AM fluorescence, 48 h, basal, profiling panel (AID 1164). Further: test concentration not given here. Conditions: higher = more signal.
Experiment [4] can be described thus: compound effects on multiple myeloma cell viability – MM1S, calcein-AM fluorescence, 48 h, basal, profiling panel (AID 1165). Further: test concentration not given here. As to conditions: higher = more signal.
Experiment [5] in a line: calcein-AM signal in unstimulated myeloma cells – cell-based, calcein-AM fluorescence, 48 h, PK04 Diversity Set, profiling panel (AID 1166).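 Further: cells grown under basal conditions without added stimulus; test concentration not given here.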 As to conditions: RPMI8226 myeloma viability, higher = more signal.
Experiment [6] in a line: JC-1 mitochondrial signal, unstimulated HepG2 cells – cell-based, JC-1 fluorescence, 24 h, 100 nL compound, profiling panel (AID 1167). Further: test concentration not given here. Conditions: HepG2 mitochondrial potential, higher = more signal.
Experiment [7] is described as follows: JC-1 mitochondrial signal, unstimulated adipocytes – cell-based, JC-1 fluorescence, 3T3-L1 adipocytes, 24 h, 100 nL compound, profiling panel (AID 1168). Further: test concentration not given here. As to conditions: JC-1 mitochondrial fluorescence, higher = more signal, called active from +8 up or from −8 down.
A short description of experiment [8]: JC-1 mitochondrial signal, unstimulated myeloma cells – cell-based, JC-1 fluorescence, RPMI8226, 24 h, 100 nL compound, profiling panel (AID 1169). Further: test concentration not given here. As to conditions: JC-1 mitochondrial potential fluorescence, higher = more signal.
Experiment [9] in a line: JC-1 mitochondrial signal, unstimulated MM1S myeloma – cell-based, JC-1 fluorescence, 24 h, 100 nL compound, profiling panel (AID 1170). Further: test concentration not given here. Conditions: MM1S mitochondrial potential, higher = more signal.
Experiment [10] is described as follows: resazurin metabolic signal in A549 cells – cell-based, resazurin fluorescence, 24 h, PK04 Diversity Set, profiling panel (AID 1171). Further: test concentration not given here. As to conditions: A549 viability, higher = more signal, called active from +8 up or from −8 down. (In general: The colour change of resazurin is a common sign of viable cells or microbes.)
Experiment [11] is described as follows: resazurin metabolic signal in HepG2 cells – cell-based, resazurin fluorescence, 24 h, PK04 Diversity Set, profiling panel (AID 1172). Further: test concentration not given here. Conditions: HepG2 viability, higher = more signal.
Experiment [12] can be described thus: budding yeast growth changes without added modifier – OD600, strain BY4716, 24 h, basal condition, primary screen (AID 1173). As to conditions: S. cerevisiae BY4716 growth, OD600, 24 h; higher = more signal, called active from +8 up or from −8 down.
Experiment [13] in a line: viability profiling in MM1S myeloma cells – cell-based, resazurin fluorescence, basal, 24 h, PK04 Diversity Set, profiling panel (AID 1174). Further: test concentration not given here. Conditions: higher = more signal, called active from +8 up or from −8 down.
Experiment [14] concerns the target Dihydroorotate dehydrogenase (quinone), mitochondrial (Plasmodium falciparum (isolate 3D7)) (UniProt Q08210). Put plainly: inhibition of P. falciparum DHODH – biochemical, C-terminal His tag, absorbance 600 nm, primary screen (AID 1175).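 Further: recombinant parasite enzyme with a five histidine tag at its C terminus; test concentration not given here.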 As to conditions: PfDHODH enzyme, DCIP absorbance 600 nm; higher = more signal, called active from +8 up or from −8 down.
The nature of experiment [15]: inhibition of PAO1 biofilm formation – strain PAO1, LB-PBS medium, absorbance 600 nm, primary screen (AID 1176). Further: test concentration not given here. Conditions: P. aeruginosa PAO1 growth/biofilm, A600, 12 h; higher = more signal.
The nature of experiment [16]: growth modulation of vineyard yeast isolate – strain RM11-1a, OD600, basal, 24 h, primary screen (AID 1177).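 Further: cultures grown under basal conditions with no added stressor; test concentration not given here.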 As to conditions: S. cerevisiae RM11-1a growth, OD600, 24 h; higher = more signal, called active from +8 up or from −8 down.
The nature of experiment [17]: growth of efflux-deficient E. coli DRC39 – strain DRC39, OD650, 24 h, E. coli filamentation inducers, primary screen (AID 1178).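 Further: growth measured as culture turbidity by optical density at 650 nm; test concentration not given here.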 As to conditions: E. coli DRC39 acrAB, higher = more signal, called active from +8 up or from −8 down.
The nature of experiment [18]: growth of efflux-deficient E. coli DRC39 – strain DRC39, OD650, 48 h, E. coli filamentation inducers, primary screen (AID 1179).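 Further: screen aims at cell division blockers that make cells filament.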 Conditions: E. coli DRC39 delta-acrAB growth, higher = more signal, called active from +8 up or from −8 down.
A short description of experiment [19]: viability profiling in RPMI8226 myeloma cells – cell-based, resazurin fluorescence, basal, 24 h, PK04 Diversity Set, profiling panel (AID 1180).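 Further: RPMI8826 multiple myeloma cell line at 5000 cells per well; test concentration not given here.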 As to conditions: higher = more signal.
The target of experiment [20] is E3 ubiquitin-protein ligase XIAP (Homo sapiens) (UniProt P98170). Put plainly: small molecules binding XIAP protein – biophysical, small-molecule microarray, fluorescence 635 nm, primary screen (AID 1181).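 Further: score merges 667 nm emission and signal to noise over triplicate slides.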 As to conditions: higher = more signal.

“And” between values parts separate entries of the source, which are not always exact repeats. Identical values can stand only once. The source holds several records for some structures; these can differ, active in one and inactive in another. The source made the active and inactive calls. Unless noted, how the calls were made is not given here.

Dihydroorotate dehydrogenase (quinone), mitochondrial (Plasmodium falciparum (isolate 3D7)), sequence (Q08210 whole entry, looked up): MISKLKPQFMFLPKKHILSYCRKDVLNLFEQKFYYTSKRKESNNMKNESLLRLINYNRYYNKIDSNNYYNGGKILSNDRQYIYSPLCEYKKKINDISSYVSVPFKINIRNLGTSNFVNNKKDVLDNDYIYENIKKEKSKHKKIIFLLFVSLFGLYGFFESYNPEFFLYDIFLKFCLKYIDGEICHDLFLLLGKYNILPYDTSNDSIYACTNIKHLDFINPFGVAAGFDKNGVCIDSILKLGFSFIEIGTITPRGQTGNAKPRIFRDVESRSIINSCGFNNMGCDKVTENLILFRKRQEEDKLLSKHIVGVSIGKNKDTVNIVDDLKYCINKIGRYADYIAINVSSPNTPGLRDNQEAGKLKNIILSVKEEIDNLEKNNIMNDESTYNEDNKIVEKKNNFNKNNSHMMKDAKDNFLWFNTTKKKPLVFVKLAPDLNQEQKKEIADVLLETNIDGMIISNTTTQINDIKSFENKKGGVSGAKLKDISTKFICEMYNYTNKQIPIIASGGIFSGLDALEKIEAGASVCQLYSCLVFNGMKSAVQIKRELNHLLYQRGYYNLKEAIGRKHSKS
E3 ubiquitin-protein ligase XIAP (Homo sapiens), sequence (P98170 whole entry, looked up): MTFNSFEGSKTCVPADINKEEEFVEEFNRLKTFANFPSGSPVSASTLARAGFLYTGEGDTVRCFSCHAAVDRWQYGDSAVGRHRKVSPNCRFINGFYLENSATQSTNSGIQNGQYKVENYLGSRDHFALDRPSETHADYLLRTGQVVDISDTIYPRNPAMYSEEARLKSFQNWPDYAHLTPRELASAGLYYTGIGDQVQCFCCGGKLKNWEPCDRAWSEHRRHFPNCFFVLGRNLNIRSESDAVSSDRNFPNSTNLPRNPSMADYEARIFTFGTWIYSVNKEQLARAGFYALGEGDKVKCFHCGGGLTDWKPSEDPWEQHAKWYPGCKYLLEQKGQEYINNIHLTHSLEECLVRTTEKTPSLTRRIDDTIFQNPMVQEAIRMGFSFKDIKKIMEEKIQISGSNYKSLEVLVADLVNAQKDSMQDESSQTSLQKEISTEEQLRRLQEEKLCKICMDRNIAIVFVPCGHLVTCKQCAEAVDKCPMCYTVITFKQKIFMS

Turning to `COC(=O)C1=C(C)N(Cc2ccccc2)C2=C(C(C)=O)[C@H](c3ccccc3)[C@@](O)(C(=O)OC)C(=O)N2[C@@H]1c1ccccc1`, the z-score in experiment [1] was 1.73 and 0.919; in [2], -0.0798 and 0.56; in experiment [3], 0.954 and 0.364; in [4], 0.592 and 0.378; in [5] it was 0.604 and 0.984; in experiment [6], 3.1 and 0.826. Besides, the z-score in experiment [7] was -1.09 (inactive) and 2.47 (inactive); in experiment [8] it was -0.938 and -0.592; in experiment [9], -0.444 and 0.924; in [10], 1.78 (inactive) and 0.197 (inactive); in experiment [11], 1.38 and 0.559; in experiment [12], -2.41 (inactive) and -3.21 (inactive). Moreover, the z-score in [13] was 1.07 (inactive) and 0.983 (inactive); in experiment [15], 1.08 (inactive); in experiment [16] it was -0.107 (inactive) and -3.5 (inactive); in [17] it was 1.32 (inactive) and 0.552 (inactive); in experiment [18], 0.972 (inactive) and -1.35 (inactive); in [19], 1.27 and 0.0662. For the same molecule, the composite z-score is 0.523 (inactive) and -1.82 (inactive) in experiment [14]; 0.0177 and -0.244 in [20].
Consider `CO[C@@H]1C=CCC(=O)N2CCC[C@H]2C(=O)OC[C@H](C)C(=O)OC[C@H]1C`, for which the z-score in experiment [1] was 0.616; in experiment [2], 0.345; in experiment [3], 1.33; in experiment [4] it was 0.383; in experiment [5], -0.87; in experiment [6] it was 0.872. Moreover, the z-score in experiment [7] is 0.673 (inactive); in experiment [8] it was -0.0289; in [9], 0.331; in [10], 0.87 (inactive); in experiment [11], 0.445; in [12], -0.774 (inactive). The z-score in experiment [13] was -0.694 (inactive); in experiment [15] it was -0.72 (inactive); in experiment [16], 0.134 (inactive); in [17], 1.08 (inactive); in [18], 0.858 (inactive); in [19], 0.312. For the same molecule, the composite z-score in [14] was 0.634 (inactive); in experiment [20] it was 0.0595.
On to `C=C[C@H](C)[C@@H](O)c1ccc(OCCO)cc1`, for which the z-score in experiment [1] was 0.235 and -0.066; in [2], 0.101 and -0.192; in experiment [3], -0.211 and 0.619; in experiment [4] it was 0.529 and -0.301; in [5], -0.528 and 0.864; in experiment [6], -0.368 and 0.814. Moreover, the z-score in [7] was 0.428 (inactive) and 0.45 (inactive); in experiment [8] it was -0.961 and 0.99; in [9], 0.976 and -0.205; in experiment [10] it was 0.0233 (inactive) and -0.361 (inactive); in [11], 0.0272 and -0.227; in experiment [12] it was -1.41 (inactive) and -2.08 (inactive). For the same molecule, the z-score is -0.246 (inactive) and -0.5 (inactive) in experiment [13]; 0.684 (inactive) and 0.486 (inactive) in [15]; -0.371 (inactive) and 0.526 (inactive) in experiment [16]; -0.748 (inactive) and 0.371 (inactive) in experiment [17]; -0.902 (inactive) and 0.418 (inactive) in experiment [18]; 0.0577 and -0.603 in experiment [19]. Moreover, the composite z-score in experiment [14] was 0.14 (inactive) and -0.263 (inactive); in experiment [20], 0.074 and 0.18.
In the case of `CC(C)OC(=O)C=C1C[C@@H](c2cccc(C(F)(F)F)c2)O[C@@H](c2cccc(C(F)(F)F)c2)O1`, the z-score in [1] is 0.133 and 0.343; in [2] it was -0.425 and 0.279; in [3], 0.957 and 0.258; in [4] it was -0.499 and -1; in experiment [5] it was -0.195 and -0.167; in experiment [6], -0.447 and 0.606. Besides, the z-score in [7] is 0.297 (inactive) and 0.121 (inactive); in experiment [8] it was -0.897 and -0.238; in [9], -3.24 and -1.09; in [10] it was 0.308 (inactive) and 1 (inactive); in [11] it was -0.115 and 0.0158; in [12], 0.308 (inactive) and 0.626 (inactive). The z-score in experiment [13] is -1.7 (inactive) and 0.108 (inactive); in [15], 0.834 (inactive) and 0.269 (inactive); in experiment [16], 0.69 (inactive) and -0.0601 (inactive); in experiment [17], -0.169 (inactive) and -0.948 (inactive); in experiment [18], 1.04 (inactive) and 0.509 (inactive); in [19], -0.899 and 0.393. In addition, the composite z-score in experiment [14] was -2.02 (inactive) and -2.59 (inactive); in [20] it was -0.195 and 0.163.
With `COC(=O)C1=C(C)N(Cc2ccccc2)[C@]23O[C@](C(=O)OC)(C(=O)N2[C@@H]1c1ccccc1)[C@H]1C(=O)N(C)C(=O)[C@H]13`, the z-score was 0.395 and 1.67 in [1]; 1.1 and 0.612 in experiment [2]; 0.0623 and -0.164 in experiment [3]; 0.639 and 0.0646 in experiment [4]; -1.44 and 1.16 in [5]; 0.873 and 0.158 in experiment [6]. Further, the z-score was 0.107 (inactive) and 1.13 (inactive) in [7]; -0.536 and 0.12 in [8]; 0.551 and -0.416 in experiment [9]; -0.81 (inactive) and 0.0401 (inactive) in [10]; 0.101 and 1.13 in experiment [11]; -0.974 (inactive) and -1.6 (inactive) in experiment [12]. Moreover, the z-score in experiment [13] is 0.856 (inactive) and 0.302 (inactive); in experiment [15], -1.59 (inactive); in [16], 1.09 (inactive) and -0.535 (inactive); in [17], -0.34 (inactive) and 0.732 (inactive); in experiment [18], 0.207 (inactive) and 0.764 (inactive); in experiment [19], 0.389 and -0.0962. Moreover, the composite z-score in experiment [14] is 0.207 (inactive) and 0.467 (inactive); in experiment [20], 0.072 and 2.05.
In the case of `CO[C@@H]1COC(=O)[C@H](Cc2ccccc2)NC(=O)CC=C[C@@H](C)[C@H](OC)COC(=O)[C@@H](C)NC(=O)CC=C[C@H]1C`, the z-score is -0.0911 and -0.304 in experiment [1]; 0.686 and -0.191 in experiment [2]; 0.0488 and 1.09 in [3]; 0.144 and 0.329 in experiment [4]; 0.173 and 1.12 in [5]; 0.999 and -0.15 in [6]. For the same molecule, the z-score is 0.67 (inactive) and 1.56 (inactive) in experiment [7]; 0.645 and -0.266 in experiment [8]; 0.452 and 0.623 in [9]; 0.632 (inactive) and 0.35 (inactive) in [10]; 0.959 and 0.62 in experiment [11]; -1.78 (inactive) and -1.48 (inactive) in experiment [12]. In addition, the z-score in [13] was 1.27 (inactive) and 0.921 (inactive); in [16], -1.34 (inactive) and -1.08 (inactive); in experiment [17] it was 0.357 (inactive) and 0.951 (inactive); in experiment [18], 0.067 (inactive) and 0.74 (inactive); in [19], 1 and -0.289. Besides, the composite z-score in [14] was -0.595 (inactive) and -0.614 (inactive); in experiment [20], -0.203 and -0.192.
Regarding `CCOC(=O)[C@@H]1CC=C2CC1C(=O)N1CCC[C@@H]1[C@H]2O[Si](C)(C)C(C)(C)C` (some centres undefined), the z-score in experiment [1] is -0.366 and -0.566; in experiment [2], -0.0834 and 0.84; in experiment [3] it was -0.45 and -1.76; in experiment [4] it was -0.204 and -0.227; in [5], -1.71 and -2.37; in experiment [6] it was -1.48 and 0.214. The z-score in experiment [7] is -0.649 (inactive) and 0.192 (inactive); in experiment [8] it was -0.0804 and 0.132; in experiment [9] it was 0.144 and 0.321; in [10] it was 0.016 (inactive) and 2.5 (inactive); in experiment [11] it was -0.464 and 1.65; in [12] it was 0.0163 (inactive) and -8.53 (active). Moreover, the z-score was -0.226 (inactive) and 1.07 (inactive) in experiment [13]; -0.0825 (inactive) and -0.377 (inactive) in experiment [15]; -1.35 (inactive) and 0.069 (inactive) in [16]; 0.03 (inactive) and 0.867 (inactive) in experiment [17]; 0.262 (inactive) and -0.586 (inactive) in [18]; -0.516 and 0.845 in experiment [19]. The composite z-score is -0.259 (inactive) and -0.198 (inactive) in [14]; -0.343 and -0.171 in experiment [20].

Values taken from PubChem BioAssay.
